“And” between values parts separate entries of the source, which are not always exact repeats. Equal entries are not always repeated. Out of some 390,000 compounds screened, about 4,000 (1%) were called active. Inconclusive results (about 7%) are left out. The call rests on the fitted dose curve; in most records, active means well fitted inhibition curve with a large enough effect; inconclusive means small, poorly fitted or top-dose-only effect, or another doubt; inactive means no such curve, though single readings can be large or run the other way. What follows is part of a selection rich in actives, with near analogues and random picks from the rest.
Each compound was assayed against DNA polymerase iota (Homo sapiens) (UniProt Q9UNA4) (assay: qHTS for Inhibitors of Polymerase Iota). Conditions: Pol iota fluorescent replication assay, 10 min; series mostly up to 115 µM.
Summary of the method: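 Fluorescent replication assay read twice, at 0 min and 10 min after adding 50 nM (final) substrate. Enzyme (10 nM) and compounds were first incubated 15 min at room temperature; enzyme-free buffer wells were negative controls.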
Potency means the concentration at half of the fitted maximal effect.

Chain of DNA polymerase iota (Homo sapiens) (Q9UNA4 whole entry, looked up): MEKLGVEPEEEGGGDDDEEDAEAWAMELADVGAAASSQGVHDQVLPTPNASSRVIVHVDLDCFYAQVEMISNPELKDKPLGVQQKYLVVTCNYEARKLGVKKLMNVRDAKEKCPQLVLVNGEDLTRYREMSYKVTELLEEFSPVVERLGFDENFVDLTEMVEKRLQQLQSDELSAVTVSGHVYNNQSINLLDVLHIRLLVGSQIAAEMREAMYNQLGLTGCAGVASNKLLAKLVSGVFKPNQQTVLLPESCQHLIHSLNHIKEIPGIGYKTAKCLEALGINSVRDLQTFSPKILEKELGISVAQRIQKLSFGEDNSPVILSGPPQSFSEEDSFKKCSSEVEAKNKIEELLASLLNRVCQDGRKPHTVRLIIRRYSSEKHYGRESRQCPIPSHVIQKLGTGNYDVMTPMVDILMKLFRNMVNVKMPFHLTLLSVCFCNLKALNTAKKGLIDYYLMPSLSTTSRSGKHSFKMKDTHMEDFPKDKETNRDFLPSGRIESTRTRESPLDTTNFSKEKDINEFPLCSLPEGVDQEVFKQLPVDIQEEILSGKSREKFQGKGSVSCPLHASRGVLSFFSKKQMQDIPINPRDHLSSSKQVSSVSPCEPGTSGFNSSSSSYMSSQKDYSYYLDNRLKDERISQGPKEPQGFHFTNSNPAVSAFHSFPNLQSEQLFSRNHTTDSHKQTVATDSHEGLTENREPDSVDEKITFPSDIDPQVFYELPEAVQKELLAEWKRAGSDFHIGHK

Potency, active:
CCOc1cccc2c1N[C@@H](c1ccc(C(=O)O)cc1)[C@H]1CC=C[C@@H]21 5.62 µM, CC(=O)Oc1cccc(N2C(=O)CC(Nc3ccc(N4CCOCC4)cc3)C2=O)c1 (stereo not given) 20 µM, COc1ccc(/C=C/C(=O)OCC(=O)NC2CCCCCC2)cc1OC 89.1 µM, C=C(C)C(=O)O[C@H]1C/C(C)=C\C(=O)/C=C(\C)[C@H](O)[C@@H]2OC(=O)C(=C)[C@@H]21 35.5 µM, CC(/C=C/C1(O)C(C)CC(=O)CC1(C)C)OC1OC(CO)C(O)C(O)C1O (stereo not given) 79.4 µM, Cc1csc(SCC(=O)Nc2sccc2C#N)n1 22.4 µM, COc1ccc2[nH]c(C(=O)N/N=C/c3cc(OC)c(OC)c(OC)c3)cc2c1 17.8 µM, O=C(O)C1CCN(c2ccc([N+](=O)[O-])cc2[N+](=O)[O-])CC1 20 µM, C[N+](C)(CCCCCC[N+](C)(C)CCCN1C(=O)c2cccc3cccc(c23)C1=O)CCCN1C(=O)c2cccc3cccc(c23)C1=O 2.24 µM and 20 µM, CC(Nc1ccc(-c2nc(-c3ccco3)no2)cc1[N+](=O)[O-])c1ccccc1 (stereo not given) 70.8 µM, CCc1ccc(N2CC(C(=O)NC3=NCCS3)CC2=O)cc1 (stereo not given) 89.1 µM, Cn1c(CC(=O)NNC(=O)c2ccccc2F)nc2ccccc21 70.8 µM, O=C(Nc1ccc(S(=O)(=O)Nc2nccs2)cc1)c1cc(-c2ccncc2)nc2ccccc12 11.2 µM

Potency, inactive:
Cc1cc2nn(-c3ccc(Cl)cc3)nc2cc1NC(=O)C(C)C, CCOC(=O)c1scc(-c2ccccc2)c1S(=O)(=O)Nc1ccccc1F, O=C(COc1ccccc1F)OCc1cc(=O)n2nc(C3CCCCC3)sc2n1, Cc1ccsc1C(=O)OCC(=O)NCCc1ccccc1, O=C(CCc1n[nH]c(=O)[nH]c1=O)N/N=C/c1ccc(Br)o1, CCc1ccc(NC(=O)Cn2nnc(C(=O)NCc3ccc4c(c3)OCO4)c2N)cc1, Cn1c(N)c(C(=O)COC(=O)c2ccccc2NCc2ccco2)c(=O)n(C)c1=O, CCN(CC)c1nc(C#N)nc(OC)n1, COc1ccc(N2CCN(S(=O)(=O)c3ccc4c(c3)NC(=O)C(C)C(=O)N4)CC2)cc1 (stereo not given), COC(=O)c1ccccc1NC(=O)Cn1c(=O)n(-c2cccc(C(F)(F)F)c2)c(=O)c2c(C)c(C)sc21, Nc1ccc(/C=C/c2ccnc3ccccc23)c([N+](=O)[O-])c1, CCCN1CCC(=O)N(C(CSc2ccc(OC)cc2)Cc2ccccc2)CC1 (stereo not given), CCCc1cc(-c2n[nH]c(=S)n2CC)c2ccccc2n1, CCN(CC)S(=O)(=O)c1cccc(-c2n[nH]c(=S)n2/N=C/c2ccc(C(=O)OC)cc2)c1, COc1cc(Cl)c(C)cc1NC(=O)CCc1nc2cccnc2n1Cc1cccs1, CCOC(=O)c1scc(-c2ccc(C)cc2)c1S(=O)(=O)Nc1cc(C)ccc1C, COC(=O)c1cc(NC(=O)c2cnc(SC)nc2-c2ccccc2)cc(C(=O)OC)c1, CC(C)(C)C1CCC(NC(=O)c2cnn3c2NC(=C2CC2)C=C3C(F)F)CC1 (stereo not given), Cc1c(NC(=O)Cc2ccccc2)cccc1-c1nc2cccnc2s1, O=C(Cn1ncn2nc(-c3cccs3)cc2c1=O)NCc1cccc(Br)c1, CC1CCCN(S(=O)(=O)c2ccc3[nH]c(=O)cc(C(=O)NCCc4ccc(Cl)cc4)c3c2)C1 (stereo not given), CO[C@H]1O[C@@H]2O[C@@]3(C)CC[C@@H]4[C@@H](C)CC[C@@H]([C@H]1C)[C@@]24OO3, CCN(CC)CCNC(=O)CN1N=C(c2ccc(OC)cc2)CCC1=O, Cc1ccc(C)c(N2CCN(C(=O)Cn3nc(C)c4sc5ccccc5c4c3=O)CC2)c1, Cc1c(Cl)cccc1NC(=O)N1CCN(C(=O)c2nsc3ccccc23)CC1, COc1ccc(OC)c(NC(=O)CN2CCCN(Cc3cc(C)ccc3C)S2(=O)=O)c1, Cc1ccc(CN2C(=O)SC(Nc3ccccc3)C2=O)cc1 (stereo not given), COc1cc2nc(N3CCCN(C)CC3)nc(NC(C)C)c2cc1OC, Cc1ccc(Cn2cnc3c(cnn3C(C)(C)C)c2=O)c(F)c1, CN(Cc1ccccc1)S(=O)(=O)c1nnc(NC(=O)c2ccccc2F)s1, CCc1nnc(NC(=O)C2CCCN2S(=O)(=O)c2ccccc2)s1 (stereo not given), CCOc1ccc(CNCCSc2nnnn2C)cc1, NS(=O)(=O)c1ccc(NS(=O)(=O)/C=C/c2ccccc2)cc1, CCOc1ccc(NC(=O)CSc2nnc3c(n2)[nH]c2ccc(S(=O)(=O)N4CCOCC4)cc23)cc1, Cc1ccc(Nc2c(-c3ccc(C)cc3)nc3cnccn23)cc1, CSc1ccccc1-c1nnc(NC(=O)c2ccc3c(c2)OCCO3)o1, COc1ccc(S(=O)(=O)Nc2cccc3cccnc23)c(N)c1, CCc1nnc(SCc2nc(-c3cccc(C)c3)oc2C)c2cc3sc(C)cc3n12, O=C(Nc1ccc2oc(-c3ccc(O)c(Br)c3)nc2c1)c1cc2ccccc2o1, CC(C)(C)OC(=O)N1CCC(c2c(C(=O)NCCc3ccsc3)cnn2-c2ccc(F)cc2F)CC1, O=C(Nc1ccc(OC(F)(F)F)cc1)C1CCCN(S(=O)(=O)c2ccc(Br)s2)C1 (stereo not given), Nc1ncnc2nnsc12, Cc1c(Cl)cccc1NC(=O)C1CCCN(C(=O)c2cnn(-c3ccccc3)c2-n2cccc2)C1 (stereo not given), COc1ccc(CNC(=O)COC(=O)c2ccc(C)c(S(=O)(=O)N3CCOCC3)c2)cc1OC, COc1cc(/C=C/C(=O)OCC(=O)NC2CC2)cc(OC)c1OC, CN(C)c1ccc(/C=C/c2c3ccccc3nc3ccccc23)cc1, O=C(O)C1=C/C(=C/C=[N+]2c3cc(O)c(O[C@H]4OC(CO)[C@@H](O)[C@@H](O)[C@@H]4O)cc3C[C@@H]2C(=O)[O-])C[C@H](C(=O)O)N1 (stereo not given in full), CN(C)C1=C2C=CC=CC2/C(=C2/C=Cc3ccccc32)C=C1 (stereo not given), CCc1cccc(C)c1Nc1c(-c2ccc(N(C)C)cc2)nc2ncccn12, COc1ccc(C)cc1NC(=O)C(=O)NCCc1sc(-c2cccc(C)c2)nc1C, CCc1cc2c(cc3c(=O)n(CC(=O)N4CCN(c5cc(Cl)ccc5C)CC4)nc(CC)n32)s1, COC(=O)c1ccccc1NC(=O)Cn1c(=O)cc(C)c2c(C)nn(-c3cccc(Cl)c3C)c21

From PubChem BioAssay AID588590 (National Center for Advancing Translational Sciences (NCATS), 2011)
